Values joined by “and” are separate entries in the source; they are usually repeats but may differ in a detail not shown here. Equal values may be shown once. Records with an inconclusive call do not appear. Active and inactive are the calls of the source. The calls were made as follows, unless noted: active = hit-call score of the fitted dose curve at least 0.9, where 1 is the maximum; inconclusive = response in the unintended direction; inactive = score below 0.9.
Legend:
[1] = biological target: human CYP1A2, CYP1A2 (gene 1544) (UniProt P05177); assay: NVS_ADME_hCYP1A2: NovaScreen (NVS) CYP450-related Enzyme Activity (ADME) Assay for human CYP1A2 (AID 2283102);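 as to AC50: potency for inhibition since loss of fluorescence marks reduced CYP1A2 activity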
Sequence of human CYP1A2, CYP1A2 (gene 1544) (P05177 whole entry, looked up): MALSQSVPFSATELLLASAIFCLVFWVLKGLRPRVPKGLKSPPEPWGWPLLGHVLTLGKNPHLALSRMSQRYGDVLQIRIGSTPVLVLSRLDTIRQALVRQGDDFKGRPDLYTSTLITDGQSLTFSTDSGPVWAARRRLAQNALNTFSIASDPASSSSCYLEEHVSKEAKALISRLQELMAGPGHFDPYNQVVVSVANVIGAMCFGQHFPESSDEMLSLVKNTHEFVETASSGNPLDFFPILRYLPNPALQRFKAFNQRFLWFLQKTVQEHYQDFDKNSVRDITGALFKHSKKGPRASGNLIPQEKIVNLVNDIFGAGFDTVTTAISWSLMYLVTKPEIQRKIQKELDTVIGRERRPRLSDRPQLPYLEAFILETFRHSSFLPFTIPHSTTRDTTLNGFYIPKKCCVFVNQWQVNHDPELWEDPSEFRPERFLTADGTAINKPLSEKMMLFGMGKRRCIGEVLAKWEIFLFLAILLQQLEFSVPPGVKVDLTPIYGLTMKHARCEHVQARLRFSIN
Procedure, shortened: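 Enzyme activity of insect-cell-expressed human CYP1A2 measured by fluorescence 0.5 h after compound addition, relative to acetonitrile. Compounds first tested in duplicate at 10 uM, actives followed up in concentration series.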

[2] = biological target: Cytochrome P450 2C19 (Homo sapiens) (UniProt P33261); assay: NVS_ADME_hCYP2C19: NovaScreen (NVS) CYP450-related Enzyme Activity (ADME) Assay for human CYP2C19 (AID 2283113);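 also: potency for inhibition seen as loss of fluorescent signal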
Procedure, shortened: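 Compounds first screened in duplicate at 10 uM, then confirmed in concentration series. Insect-cell-expressed human CYP2C19 turned over a fluorogenic substrate, and fluorescence was read after 1 h. Inhibition taken as signal loss relative to acetonitrile.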

[3] = biological target: rat CYP2C11, Cyp2c11 (gene 29277) (UniProt P08683); assay: NVS_ADME_rCYP2C11: NovaScreen (NVS) CYP450-related Enzyme Activity (ADME) Assay for rat CYP2C11 (AID 2283118)
Sequence of rat CYP2C11, Cyp2c11 (gene 29277) (P08683 whole entry, looked up): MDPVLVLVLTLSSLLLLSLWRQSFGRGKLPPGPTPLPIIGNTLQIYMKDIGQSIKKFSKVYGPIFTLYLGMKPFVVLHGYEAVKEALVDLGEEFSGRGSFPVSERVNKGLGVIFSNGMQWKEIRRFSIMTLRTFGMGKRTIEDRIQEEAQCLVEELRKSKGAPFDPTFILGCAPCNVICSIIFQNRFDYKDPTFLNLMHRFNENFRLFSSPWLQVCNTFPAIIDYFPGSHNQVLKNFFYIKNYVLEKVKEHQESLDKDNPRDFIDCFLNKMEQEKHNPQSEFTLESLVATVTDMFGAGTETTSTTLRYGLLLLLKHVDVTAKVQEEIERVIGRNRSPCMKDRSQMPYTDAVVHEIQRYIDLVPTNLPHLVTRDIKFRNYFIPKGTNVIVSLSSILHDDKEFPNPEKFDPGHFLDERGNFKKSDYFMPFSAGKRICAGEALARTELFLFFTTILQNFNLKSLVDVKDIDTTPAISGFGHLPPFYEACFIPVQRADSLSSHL
Procedure, shortened: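 Cell-free recombinant rat enzyme with fluorescent substrate; readout 0.33 h after dosing, loss of signal versus acetonitrile control. Initial duplicate single-point at 10 uM; actives rerun in concentration series.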

[4] = biological target: rat CYP2C12, Cyp2c12 (gene 25011) (UniProt P11510); assay: NVS_ADME_rCYP2C12: NovaScreen (NVS) CYP450-related Enzyme Activity (ADME) Assay for rat CYP2C12 (AID 2283119)
Sequence of rat CYP2C12, Cyp2c12 (gene 25011) (P11510 whole entry, looked up): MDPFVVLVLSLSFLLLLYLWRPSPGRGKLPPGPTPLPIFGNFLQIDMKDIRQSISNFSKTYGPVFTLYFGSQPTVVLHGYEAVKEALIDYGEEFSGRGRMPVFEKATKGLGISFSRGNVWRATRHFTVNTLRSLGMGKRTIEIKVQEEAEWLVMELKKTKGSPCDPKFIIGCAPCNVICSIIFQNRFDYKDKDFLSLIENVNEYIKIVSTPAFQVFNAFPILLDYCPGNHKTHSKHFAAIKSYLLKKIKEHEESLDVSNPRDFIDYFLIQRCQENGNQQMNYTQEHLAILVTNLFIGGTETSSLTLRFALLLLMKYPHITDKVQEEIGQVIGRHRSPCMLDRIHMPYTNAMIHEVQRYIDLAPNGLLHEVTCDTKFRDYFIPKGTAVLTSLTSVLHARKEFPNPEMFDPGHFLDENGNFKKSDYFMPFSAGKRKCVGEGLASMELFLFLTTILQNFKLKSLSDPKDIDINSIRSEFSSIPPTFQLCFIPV
Procedure, shortened: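 Cell-free recombinant rat CYP2C12 activity read by fluorescence 0.5 h after dosing; loss of signal versus acetonitrile control. Primary screen in duplicate at 10 uM; actives then run in concentration-response format.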

[5] = biological target: rat CYP2A1, Cyp2a1 (gene 24894) (UniProt P11711); assay: NVS_ADME_rCYP2A1: NovaScreen (NVS) CYP450-related Enzyme Activity (ADME) Assay for rat CYP2A1 (AID 2283114; active = hit-call score of the fitted dose curve at least 0.9, where 1 is the maximum; inactive = score below 0.9)
Sequence of rat CYP2A1, Cyp2a1 (gene 24894) (P11711 whole entry, looked up): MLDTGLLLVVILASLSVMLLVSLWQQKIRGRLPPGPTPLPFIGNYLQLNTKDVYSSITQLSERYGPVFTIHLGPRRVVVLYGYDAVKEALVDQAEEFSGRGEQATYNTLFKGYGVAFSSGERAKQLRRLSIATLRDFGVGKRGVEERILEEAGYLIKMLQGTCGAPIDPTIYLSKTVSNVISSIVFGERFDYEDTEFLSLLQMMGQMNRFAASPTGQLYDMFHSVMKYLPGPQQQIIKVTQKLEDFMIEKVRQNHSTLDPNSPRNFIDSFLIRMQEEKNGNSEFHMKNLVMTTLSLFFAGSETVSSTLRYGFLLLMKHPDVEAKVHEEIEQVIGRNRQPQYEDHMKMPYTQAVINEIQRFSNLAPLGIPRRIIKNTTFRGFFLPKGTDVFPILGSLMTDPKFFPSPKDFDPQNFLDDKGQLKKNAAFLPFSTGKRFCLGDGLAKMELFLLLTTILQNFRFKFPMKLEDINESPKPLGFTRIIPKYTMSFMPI
Procedure, shortened: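 Recombinant rat CYP2A1, cell-free, fluorogenic substrate turnover read by fluorescence intensity 0.75 h after dosing. Primary screen at 10 uM in duplicate; actives rerun as concentration-response up to 20 uM; loss of signal versus acetonitrile control.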

[6] = biological target: human CYP2B6, CYP2B6 (gene 1555) (UniProt P20813); assay: NVS_ADME_hCYP2B6: NovaScreen (NVS) CYP450-related Enzyme Activity (ADME) Assay for human CYP2B6 (AID 2283101)
Sequence of human CYP2B6, CYP2B6 (gene 1555) (P20813 whole entry, looked up): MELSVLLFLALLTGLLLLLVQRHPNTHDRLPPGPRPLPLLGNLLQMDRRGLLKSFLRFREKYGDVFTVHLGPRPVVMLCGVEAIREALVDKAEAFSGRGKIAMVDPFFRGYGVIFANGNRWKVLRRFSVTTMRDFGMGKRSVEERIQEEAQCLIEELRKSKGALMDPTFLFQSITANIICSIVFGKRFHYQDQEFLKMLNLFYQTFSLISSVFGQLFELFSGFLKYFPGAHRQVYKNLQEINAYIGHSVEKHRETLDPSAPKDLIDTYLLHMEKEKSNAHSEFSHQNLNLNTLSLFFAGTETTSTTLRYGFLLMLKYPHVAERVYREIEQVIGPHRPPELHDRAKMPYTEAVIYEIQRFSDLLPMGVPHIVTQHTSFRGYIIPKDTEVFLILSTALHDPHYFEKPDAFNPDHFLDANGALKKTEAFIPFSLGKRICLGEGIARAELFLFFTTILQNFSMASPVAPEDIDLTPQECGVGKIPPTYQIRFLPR
Procedure, shortened: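 Cell-free recombinant enzyme assay with a fluorogenic substrate; fluorescence intensity read 1 hour after dosing. Loss of signal relative to acetonitrile negative control indicates inhibition. Primary screen run in duplicate at 10 uM, actives then tested in concentration series.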

[7] = biological target: Cytochrome P450 3A4 (Homo sapiens) (UniProt P08684); assay: NVS_ADME_hCYP3A4: NovaScreen (NVS) CYP450-related Enzyme Activity (ADME) Assay for human CYP3A4 (AID 2283110)
Sequence of Cytochrome P450 3A4 (Homo sapiens) (P08684 whole entry, looked up): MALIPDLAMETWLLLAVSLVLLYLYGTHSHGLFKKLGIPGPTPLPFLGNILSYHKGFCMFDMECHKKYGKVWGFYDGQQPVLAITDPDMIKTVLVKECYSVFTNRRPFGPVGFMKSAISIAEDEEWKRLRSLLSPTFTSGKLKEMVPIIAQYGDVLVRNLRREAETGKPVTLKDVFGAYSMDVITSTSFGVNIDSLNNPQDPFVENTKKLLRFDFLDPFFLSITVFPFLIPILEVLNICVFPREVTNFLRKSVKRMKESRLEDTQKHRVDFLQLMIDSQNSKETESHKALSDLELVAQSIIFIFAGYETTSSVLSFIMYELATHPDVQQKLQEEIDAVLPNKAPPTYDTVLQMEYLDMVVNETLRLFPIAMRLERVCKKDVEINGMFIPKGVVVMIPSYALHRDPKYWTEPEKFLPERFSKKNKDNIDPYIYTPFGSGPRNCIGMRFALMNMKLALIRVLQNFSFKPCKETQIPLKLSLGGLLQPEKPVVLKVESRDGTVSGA
Procedure, shortened: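 Cell-free assay using insect-cell-expressed human CYP3A4 with a fluorogenic substrate; fluorescence intensity was read 0.33 hour after dosing. Loss of signal relative to acetonitrile vehicle indicated inhibition. Primary single-concentration screen at 10 uM, in duplicate, then concentration series.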

[8] = biological target: rat CYP2A2, Cyp2a2 (gene 24895) (UniProt P15149); assay: NVS_ADME_rCYP2A2: NovaScreen (NVS) CYP450-related Enzyme Activity (ADME) Assay for rat CYP2A2 (AID 2283116)
Sequence of rat CYP2A2, Cyp2a2 (gene 24895) (P15149 whole entry, looked up): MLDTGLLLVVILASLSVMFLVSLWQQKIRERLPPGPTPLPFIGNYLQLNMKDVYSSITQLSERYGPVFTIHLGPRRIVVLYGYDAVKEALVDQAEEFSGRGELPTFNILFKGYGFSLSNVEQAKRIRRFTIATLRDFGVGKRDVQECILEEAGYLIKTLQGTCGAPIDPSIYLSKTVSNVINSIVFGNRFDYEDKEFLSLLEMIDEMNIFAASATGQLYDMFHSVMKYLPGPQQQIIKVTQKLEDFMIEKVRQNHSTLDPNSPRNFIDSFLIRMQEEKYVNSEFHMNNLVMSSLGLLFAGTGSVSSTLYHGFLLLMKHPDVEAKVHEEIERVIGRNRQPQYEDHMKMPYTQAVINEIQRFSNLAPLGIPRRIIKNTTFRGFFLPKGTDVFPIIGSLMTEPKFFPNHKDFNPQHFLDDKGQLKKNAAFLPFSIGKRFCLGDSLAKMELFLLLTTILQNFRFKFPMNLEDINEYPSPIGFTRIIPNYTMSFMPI
Procedure, shortened: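 Cell-free recombinant rat CYP2A2 activity with fluorogenic substrate, fluorescence read 0.2 h after dosing. Chemicals screened at 10 uM in duplicate, hits then run in concentration-response up to 20 uM; signal loss versus acetonitrile baseline.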

[9] = biological target: rat CYP2C13, Cyp2c13 (gene 171521) (UniProt P20814); assay: NVS_ADME_rCYP2C13: NovaScreen (NVS) CYP450-related Enzyme Activity (ADME) Assay for rat CYP2C13 (AID 2283121)
Sequence of rat CYP2C13, Cyp2c13 (gene 171521) (P20814 whole entry, looked up): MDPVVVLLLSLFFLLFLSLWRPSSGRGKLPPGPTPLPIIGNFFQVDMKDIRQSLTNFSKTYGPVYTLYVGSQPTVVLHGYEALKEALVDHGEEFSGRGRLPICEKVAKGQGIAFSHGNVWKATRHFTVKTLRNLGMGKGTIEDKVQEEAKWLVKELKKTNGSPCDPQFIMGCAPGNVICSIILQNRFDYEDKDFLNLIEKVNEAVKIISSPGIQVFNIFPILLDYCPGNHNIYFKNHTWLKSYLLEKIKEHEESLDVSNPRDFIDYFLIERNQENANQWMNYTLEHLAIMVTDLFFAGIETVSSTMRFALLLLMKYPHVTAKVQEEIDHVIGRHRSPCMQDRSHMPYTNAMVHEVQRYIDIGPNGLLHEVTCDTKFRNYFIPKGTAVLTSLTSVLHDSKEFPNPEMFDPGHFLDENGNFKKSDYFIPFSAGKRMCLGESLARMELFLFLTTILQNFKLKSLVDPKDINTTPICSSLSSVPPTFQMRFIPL
Procedure, shortened: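 Recombinant rat CYP2C13 with fluorogenic substrate, 0.75 h cell-free incubation; primary screen in duplicate at 10 uM, actives followed in concentration series. Fluorescence loss relative to acetonitrile control indicates inhibition.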

[10] = biological target: rat CYP2D2, Cyp2d26 (gene 25053) (UniProt P10634); assay: NVS_ADME_rCYP2D2: NovaScreen (NVS) CYP450-related Enzyme Activity (ADME) Assay for rat CYP2D2 (AID 2283124)
Sequence of rat CYP2D2, Cyp2d26 (gene 25053) (P10634 whole entry, looked up): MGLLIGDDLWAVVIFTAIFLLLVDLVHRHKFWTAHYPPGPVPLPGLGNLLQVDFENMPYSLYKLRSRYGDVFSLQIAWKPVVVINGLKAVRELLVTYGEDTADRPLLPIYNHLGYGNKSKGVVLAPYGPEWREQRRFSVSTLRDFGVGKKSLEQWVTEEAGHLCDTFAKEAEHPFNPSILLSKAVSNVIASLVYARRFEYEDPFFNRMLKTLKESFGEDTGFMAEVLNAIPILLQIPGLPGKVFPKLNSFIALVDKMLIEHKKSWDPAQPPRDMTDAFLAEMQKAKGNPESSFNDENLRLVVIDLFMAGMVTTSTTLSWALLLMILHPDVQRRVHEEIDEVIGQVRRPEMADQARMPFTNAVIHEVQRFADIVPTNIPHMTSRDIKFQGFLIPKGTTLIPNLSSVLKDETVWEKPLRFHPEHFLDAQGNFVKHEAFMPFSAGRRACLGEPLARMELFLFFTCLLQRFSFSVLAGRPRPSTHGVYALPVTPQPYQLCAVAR
Procedure, shortened: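 Recombinant rat CYP2D2 in a cell-free fluorogenic activity assay, fluorescence read 0.75 h after dosing. Primary screen in duplicate at 10 uM; actives re-run singly in concentration-response to 20 uM, relative to acetonitrile.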

[11] = system: rat CYP3A1, gene 25642; assay: NVS_ADME_rCYP3A1: NovaScreen (NVS) CYP450-related Enzyme Activity (ADME) Assay for rat CYP3A1 (AID 2283126)
Procedure, shortened: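 Cell-free recombinant CYP assay with fluorescent substrate, read 0.5 h after dosing. Screened at 10 uM in duplicate, hits at up to 20 uM in concentration-response; loss of signal versus acetonitrile baseline.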

[12] = biological target: rat CYP3A2, Cyp3a2 (gene 266682) (UniProt P05183); assay: NVS_ADME_rCYP3A2: NovaScreen (NVS) CYP450-related Enzyme Activity (ADME) Assay for rat CYP3A2 (AID 2283128)
Sequence of rat CYP3A2, Cyp3a2 (gene 266682) (P05183 whole entry, looked up): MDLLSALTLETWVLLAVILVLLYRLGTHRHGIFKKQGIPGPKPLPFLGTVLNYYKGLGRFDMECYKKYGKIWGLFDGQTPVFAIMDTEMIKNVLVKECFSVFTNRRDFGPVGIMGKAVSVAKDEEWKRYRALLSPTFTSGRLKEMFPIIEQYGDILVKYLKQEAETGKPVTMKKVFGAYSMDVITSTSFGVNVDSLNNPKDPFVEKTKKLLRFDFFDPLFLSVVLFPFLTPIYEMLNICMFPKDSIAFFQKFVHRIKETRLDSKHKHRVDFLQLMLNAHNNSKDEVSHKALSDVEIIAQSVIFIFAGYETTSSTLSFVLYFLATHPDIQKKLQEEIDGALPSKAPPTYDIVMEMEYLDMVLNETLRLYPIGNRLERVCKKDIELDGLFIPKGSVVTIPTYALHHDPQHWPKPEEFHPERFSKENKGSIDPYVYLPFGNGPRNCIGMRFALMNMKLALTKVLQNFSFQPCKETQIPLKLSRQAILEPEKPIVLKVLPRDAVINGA
Procedure, shortened: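 Cell-free rat CYP3A2 enzyme assay with fluorescent substrate, read 0.5 h after dosing. Primary duplicate screen at 10 uM; actives run in concentration-response up to 20 uM, relative to acetonitrile baseline.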

[13] = system: rat CYP2C6, gene 293989; assay: NVS_ADME_rCYP2C6: NovaScreen (NVS) CYP450-related Enzyme Activity (ADME) Assay for rat CYP2C6 (AID 2283120)
Procedure, shortened: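 Cell-free recombinant rat CYP2C6 with fluorogenic substrate, read by fluorescence 1 h after dosing; acetonitrile as negative control. Primary screen at 10 uM in duplicate, actives then in concentration-response up to 20 uM.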

[14] = biological target: rat CYP2D1, Cyp2d1 (gene 266684) (UniProt P10633); assay: NVS_ADME_rCYP2D1: NovaScreen (NVS) CYP450-related Enzyme Activity (ADME) Assay for rat CYP2D1 (AID 2283122)
Procedure, shortened: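 Cell-free fluorescence enzyme-activity assay on extracted rat CYP2D1 protein, read 0.75 h after dosing. Primary screen in duplicate at 10 uM; qualifying chemicals then run in concentration-response to 20 uM max, loss-of-signal versus acetonitrile baseline.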

[15] = biological target: human CYP2C8, CYP2C8 (gene 1558) (UniProt P10632); assay: NVS_ADME_hCYP2C8: NovaScreen (NVS) CYP450-related Enzyme Activity (ADME) Assay for human CYP2C8 (AID 2283104; active = hit-call score of the fitted dose curve at least 0.9, where 1 is the maximum; inactive = score below 0.9)
Procedure, shortened: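 Recombinant human CYP2C8 with fluorogenic substrate, 0.5 h, fluorescence intensity; signal loss fitted versus acetonitrile. Screened in duplicate at 10 uM, then actives run in concentration-response up to 20 uM.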

[16] = biological target: human CYP2J2, CYP2J2 (gene 1573) (UniProt P51589); assay: NVS_ADME_hCYP2J2: NovaScreen (NVS) CYP450-related Enzyme Activity (ADME) Assay for human CYP2J2 (AID 2283106)
Procedure, shortened: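 Cell-free assay of recombinant CYP2J2 with a fluorogenic substrate, read 1 h after dosing; loss of signal versus acetonitrile. Primary screen at 10 uM in duplicate, then concentration-response up to 20 uM for chemicals passing threshold (e.g., 30% inhibition).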

[17] = biological target: human CYP2D6, CYP2D6 (gene 1565) (UniProt P10635); assay: NVS_ADME_hCYP2D6: NovaScreen (NVS) CYP450-related Enzyme Activity (ADME) Assay for human CYP2D6 (AID 2283107)
Procedure, shortened: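 Fluorescence readout of recombinant CYP2D6 (insect-cell derived) activity after 1 h incubation with test chemical. Acetonitrile served as baseline, loss-of-signal direction. Single-concentration duplicate screening at 10 uM preceded concentration-response retesting.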

[18] = biological target: rat CYP1A2, Cyp1a2 (gene 24297) (UniProt P04799); assay: NVS_ADME_rCYP1A2: NovaScreen (NVS) CYP450-related Enzyme Activity (ADME) Assay for rat CYP1A2 (AID 2283115)
Procedure, shortened: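 Cell-free recombinant rat enzyme with fluorogenic substrate, read by fluorescence intensity 1 hour after dosing. Loss of signal versus acetonitrile negative control; primary screen at 10 uM in duplicate, actives followed in concentration series.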

Measured: AC50

O=[N+]([O-])c1cc(C(F)(F)F)c(Cl)c([N+](=O)[O-])c1Nc1ncc(C(F)(F)F)cc1Cl
inactive: [1] | [4]
active: [2] 1390 nM | [3] 2910 nM

CN(C)C(=O)Nc1cccc(C(F)(F)F)c1
active: [1] 5300 nM | [5] 4330 nM

CC(C1CC1)C(O)(Cn1cncn1)c1ccc(Cl)cc1 (configuration not stated)
active: [6] 6320 nM | [7] 4560 nM | [2] 111 nM | [5] 4580 nM | [8] 56.8 nM and 76.2 nM | [3] 1690 nM | [4] 3710 nM | [9] 75.5 nM | [10] 3.14 µM and 4.54 µM | [11] 384 nM | [12] 771 nM

FC(F)C(F)(F)OCC(Cn1cncn1)c1ccc(Cl)cc1Cl (configuration not stated)
active: [6] 3740 nM | [1] 4850 nM | [7] 6400 nM | [2] 6.46 nM | [5] 1850 nM | [8] 74 nM | [3] 732 nM | [4] 3950 nM | [13] 1680 nM | [9] 257 nM | [14] 7860 nM | [10] 5.52 µM | [11] 3650 nM | [12] 5510 nM

CCCOCC(=Nc1ccc(Cl)cc1C(F)(F)F)n1ccnc1
active: [6] 1580 nM | [1] 7010 nM | [15] 3770 nM | [16] 101 nM | [17] 6700 nM | [7] 522 nM | [2] 160 nM | [5] 955 nM | [8] 29.4 nM | [3] 798 nM | [4] 2460 nM | [13] 976 nM | [9] 966 nM | [14] 6880 nM | [10] 3.2 µM | [11] 2800 nM | [12] 1700 nM
inactive: [18]

CCc1cccc(CC)c1N(COC)C(=O)CCl
active: [6] 1580 nM | [2] 6100 nM

C=C(C)[C@H]1Cc2c(ccc3c2O[C@@H]2COc4cc(OC)c(OC)cc4[C@@H]2C3=O)O1
active: [2] 434 nM | [3] 5050 nM | [9] 2260 nM | [12] 2880 nM
inactive: [7] | [5] | [8]

COc1ccc(C(=CC(=O)N2CCOCC2)c2ccc(Cl)cc2)cc1OC
active: [2] 7590 nM | [13] 3980 nM | [11] 3860 nM | [12] 6540 nM

From PubChem BioAssay (EPA / NIEHS)
